Screen size: about 96,000 compounds; about 20,000 (21%) were called active.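 How the source made its calls: active means CYP2C19 inhibition above a set limit at 5 µM in the primary screen (cut at about 50% in these data); inactive means the rest.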 These entries were drawn from the full list.
These molecules were tested against Cytochrome P450 2C19 (Homo sapiens) (UniProt P33261) (assay: blockers of cytochrome P450 2C19 activity – biochemical, luminescence, ADME assay, primary screen (AID 778;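 further: plate controls were negative control wells for no effect and 2.5 mM tranylcypromine positive control for full effect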)). Conditions: CYP2C19 Supersomes, luciferin-H EGE luminescence, 30 min; at 5 µM; stronger effect = higher value.
Cytochrome P450 2C19 (Homo sapiens), sequence (P33261 whole entry, looked up): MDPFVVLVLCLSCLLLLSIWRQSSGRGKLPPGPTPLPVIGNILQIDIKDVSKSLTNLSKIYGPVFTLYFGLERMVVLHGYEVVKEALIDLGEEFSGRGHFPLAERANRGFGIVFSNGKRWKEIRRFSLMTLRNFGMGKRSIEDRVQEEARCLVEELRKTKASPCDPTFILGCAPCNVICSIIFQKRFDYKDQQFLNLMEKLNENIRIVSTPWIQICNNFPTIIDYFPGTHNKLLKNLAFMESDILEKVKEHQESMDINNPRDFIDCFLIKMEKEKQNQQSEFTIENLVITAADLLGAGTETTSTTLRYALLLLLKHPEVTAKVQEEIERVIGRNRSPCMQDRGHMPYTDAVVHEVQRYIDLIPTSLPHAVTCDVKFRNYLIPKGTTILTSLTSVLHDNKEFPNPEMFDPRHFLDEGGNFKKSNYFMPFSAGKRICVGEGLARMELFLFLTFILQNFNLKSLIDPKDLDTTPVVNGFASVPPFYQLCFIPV

inhibition, active:
Cc1cc(C)cc(N(C(C)C(=O)Nc2c(C)n(C)n(-c3ccccc3)c2=O)S(C)(=O)=O)c1 (stereo unspecified) 62%
O=C(CSc1nc2ncccc2[nH]1)Nc1ccc2c(c1)OCCO2 82.3%
O=C(c1ccco1)N1CCN(C(=O)C2c3ccccc3Oc3ccccc32)CC1 88.7%
Cc1ccccc1-c1nc(CS(=O)(=O)CC(=O)N2CCc3ccccc3C2)c(C)o1 69.4%
COc1ccccc1-n1nnnc1S(=O)(=O)Cc1ccc(Cl)cc1 58.4%
Cc1cc(C)c2[nH]c(=O)c(C(c3nnnn3Cc3ccc4c(c3)OCO4)N3CCCC3)cc2c1 (stereo unspecified) 68.4%
O=C(c1ccccc1Oc1ccccc1)N1CCN(c2ccc(F)cc2)CC1 87.1%
O=C(c1cccc(C(=O)N2CCN(c3ccc(F)cc3)CC2)c1)N1CCN(c2ccc(F)cc2)CC1 81.8%
CCn1nc(C(=O)OCC(=O)N2c3ccccc3CC2C)c2ccccc2c1=O (stereo unspecified) 66.9%
COc1ccc(NC(=O)CC2COc3ccccc3O2)c(OC)c1 (stereo unspecified) 85.5%
CCOC(=O)c1sc2nc(CSCC(=O)OCc3ccc(C(=O)OC)o3)[nH]c(=O)c2c1C 52.7%
Cc1nnc(SCc2cc(=O)[nH]c(N3CCN(Cc4ccccc4)CC3)n2)s1 50.4%
Cc1ccc(OC(=O)c2ccccc2C(=O)OCC(F)(F)C(F)F)cc1 88.6%

inhibition, inactive:
CC(=O)Nc1ccc(S(=O)(=O)N2CCCC2C(=O)O)cc1 (stereo unspecified) -6.9%
CCOc1ccc(C(CC(=O)O)NC(=O)COc2ccccc2)cc1 (stereo unspecified) -2.9%
CCN1CCN(C(=O)/C=C\C(=O)O)CC1 -10.4%
COc1cccc(NC(=O)C2CCCN2C(=O)OCc2ccccc2)c1 (stereo unspecified) 33.1%
Cc1cc(=O)oc(C)c1C(=O)Nc1cnc2ccccc2c1 0.8%
C=CCn1c(N)cc(=O)nc1SCC(=O)Nc1cccc2ccccc12 1%
Cc1cc(C(=O)OCC(=O)c2c(N)n(C)c(=O)n(C)c2=O)c(C)o1 7.9%
COc1ccccc1NC(=O)CN1CCN(S(=O)(=O)c2ccc(Br)cc2)CC1 34%
COc1ccc(CC(=O)n2nc(-c3cccnc3)nc2N)cc1 22.6%
Cc1ccsc1/C=C1\SC(N2CCOCC2)=NC1=O 29%
Cc1ccc(-c2ccc(=O)n(CC(=O)NCCCN3CCCCC3)n2)cc1 6.9%
O=C(NCc1ccc2c(c1)OCO2)c1cc2c(s1)CS(=O)(=O)C2 28.8%
Cc1c(C(=O)OCC(=O)N(CCC#N)c2ccccc2)oc2c1ccc1ccccc12 18.2%
C=CC[n+]1c(-c2ccc(C)cc2)csc1NNC(=O)Nc1ccccc1 18%
Cc1ccnc(NC(=O)c2ccc(NC(=O)c3ccco3)cc2)c1 13.1%
COc1ccccc1N1CCN(C(=O)CSc2nnc(-c3ccoc3C)o2)CC1 17.4%
Cc1c(NC(=O)c2coc(=O)c(Br)c2)c(=O)n(-c2ccccc2)n1C -16.3%
O=C(CN1C(=O)C2C3C=CC(C3)C2C1=O)NCC1COc2ccccc2O1 (stereo unspecified) 0.4%
COc1ccc(C(=O)N(CCN2CCOCC2)CC(=O)NC2CCCC2)cc1OC -7.2%
c1ccc2c(CNn3cnnc3)cccc2c1 26.1%
Cc1cc2c(cc1C)NC(c1ccccn1)C1=C(CC(C)(C)CC1=O)N2 (stereo unspecified) 1.3%
O=c1c2ccccc2nc(N/N=C/c2ccccc2)n1O -14.2%
CCOC(=O)C1=C(O)CSC1=Nc1cccc(Cl)c1 9.1%
O=c1[nH]nc(Cc2ccccn2)c2ccccc12 -0.8%
Cc1ccc(-n2nc3cc(Cl)c(NC(=O)c4ccco4)cc3n2)cc1 10.3%
C=CCOC(=O)C1=C(C)NC(SCC(=O)OCC)=C(C#N)C1c1ccc(C)cc1 (stereo unspecified) 33.7%
O=c1cc(CSc2ccccn2)nc(N2CCN(c3ccccc3)CC2)[nH]1 -0.6%
COc1ccc(C(=O)N(Cc2ccc(N(C)C)cc2)C2CCS(=O)(=O)C2)cc1 (stereo unspecified) 8.9%
Cc1sc(NC(=O)C2C3CCC(O3)C2C(=O)O)c(C(=O)OC(C)C)c1-c1ccc(Cl)cc1 (stereo unspecified) 19.7%
O=c1cc(CO)oc(CN2CCC(Cc3ccccc3)CC2)c1O 15.2%
O=C(N/N=C/c1ccc(O)cc1)/C(=C/c1ccc([N+](=O)[O-])cc1)NC(=O)c1ccccc1 7.9%
O=C(COc1ccccc1F)NC1CC1 -8.2%
CCn1c(SCC(=O)NCc2ccco2)nnc1-c1ccc(N)cc1 -15%
COc1ccc(N2CCN(C3CC(=O)N(c4ccc5c(c4)OCCO5)C3=O)CC2)cc1 (stereo unspecified) 9.7%
CC(=O)c1cccc(NC(=O)N2CCCC2C(=O)NCCc2ccccc2)c1 (stereo unspecified) 30.9%
Cc1ccc(NC(=O)c2cc(-c3ccc(C)o3)nc3ccccc23)nc1 -3.9%
COC(=O)c1ccc(CSc2nc3cc(Cl)ccc3o2)cc1 -5.7%
CCCOc1ccc(CN(CCO)CCO)cc1C(=O)OC 0.9%
Oc1ccc(/C=N/NC2=NCCCCC2)c(O)c1 13.9%
CCN1C(=O)/C(=C\N2CCOCC2)SC1=S 10.7%
Cc1cc(=O)oc(C)c1C(=O)NCc1ccc(F)cc1 33.5%
CCCSc1nc2c(c(=O)[nH]c(=O)n2C)n1CCc1ccccc1 26%
CCCSc1nsc(N)n1 15.5%
COc1ccc(-c2cn3ccsc3n2)cc1 14.3%
CCc1nnc(NC(=O)CSc2nc3c(c(=O)n2-c2ccccc2OC)SCC3)s1 11.4%
CCC(c1nnnn1Cc1ccccc1)N(Cc1cc2cc(OC)ccc2[nH]c1=O)CC1CCCO1 (stereo unspecified) 44.9%
COc1ccc(N2C(=O)CN=C2Nc2cccc(C)c2C)cc1OC 17.1%
Cc1cccc(N(CC(=O)N=Nc2c(O)[nH]c3ccccc23)S(C)(=O)=O)c1C 33.6%
